From PubChem BioAssay (EPA / NIEHS)
Results filed as inconclusive are left out. The source made the active and inactive calls. Rule for the calls, unless noted: active = hit-call score of the fitted dose curve at least 0.9, where 1 is the maximum; inactive = score below 0.9.

Experiments:
[1] = ATG_Sox_CIS: Attagene CIS-FACTORIAL HepG2 Assay for human SRY-box transcription factor (SOX) (AID 2282960); settings: HepG2 Attagene cis-factorial SOX reporter, mRNA; actives raise or lower the signal
Procedure, shortened: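 HepG2 cells transiently transfected with multiple cis-regulated reporter units, then dosed for 24 h. Reporter mRNA quantified by RT-PCR, fluorescent labelling, HpaI digestion and capillary electrophoresis; bidirectional fit versus DMSO.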

[2] = molecular target: Transcription factor Sp1 (Homo sapiens) (UniProt P08047); assay: ATG_Sp1_CIS: Attagene CIS-FACTORIAL HepG2 Assay for human Specificity Protein 1 (Sp1) (AID 2282961); settings: HepG2 Sp1 cis-reporter transcription, actives raise or lower the signal
Transcription factor Sp1 (Homo sapiens), sequence (P08047 whole entry, looked up): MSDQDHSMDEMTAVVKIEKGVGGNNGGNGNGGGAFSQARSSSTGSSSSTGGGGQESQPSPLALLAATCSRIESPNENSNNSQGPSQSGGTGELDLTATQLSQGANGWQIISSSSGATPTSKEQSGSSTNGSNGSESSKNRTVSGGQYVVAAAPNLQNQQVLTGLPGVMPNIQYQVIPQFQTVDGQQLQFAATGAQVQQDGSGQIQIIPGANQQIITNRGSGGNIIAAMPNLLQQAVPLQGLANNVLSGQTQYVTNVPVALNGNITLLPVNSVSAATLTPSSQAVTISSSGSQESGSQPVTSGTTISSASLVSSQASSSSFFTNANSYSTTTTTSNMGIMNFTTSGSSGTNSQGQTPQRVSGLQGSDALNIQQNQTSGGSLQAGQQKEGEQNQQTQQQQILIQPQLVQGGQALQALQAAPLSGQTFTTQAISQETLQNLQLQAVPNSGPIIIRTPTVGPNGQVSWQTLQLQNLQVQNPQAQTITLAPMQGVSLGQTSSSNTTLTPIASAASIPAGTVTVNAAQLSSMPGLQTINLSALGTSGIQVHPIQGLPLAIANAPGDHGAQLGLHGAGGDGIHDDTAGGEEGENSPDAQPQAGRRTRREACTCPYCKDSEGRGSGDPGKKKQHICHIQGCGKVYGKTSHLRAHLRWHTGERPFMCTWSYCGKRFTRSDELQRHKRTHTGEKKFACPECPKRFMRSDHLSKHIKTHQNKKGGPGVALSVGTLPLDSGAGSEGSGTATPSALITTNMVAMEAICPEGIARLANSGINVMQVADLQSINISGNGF
Procedure, shortened: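 HepG2 cells transiently transfected with multiplexed cis-regulated reporter constructs, chemical exposure 24 h. Reporter mRNA quantified by RT-PCR with capillary electrophoresis; bidirectional fit relative to DMSO.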

[3] = molecular target: Signal transducer and activator of transcription 3 (Homo sapiens) (UniProt P40763); assay: ATG_STAT3_CIS: Attagene CIS-FACTORIAL HepG2 Assay for human Signal Transducer and Activator of Transcription 3 (STAT3) (AID 2282963); settings: HepG2, Attagene cis-factorial STAT3 reporter transcription; actives raise or lower the signal
Signal transducer and activator of transcription 3 (Homo sapiens), sequence (P40763 whole entry, looked up): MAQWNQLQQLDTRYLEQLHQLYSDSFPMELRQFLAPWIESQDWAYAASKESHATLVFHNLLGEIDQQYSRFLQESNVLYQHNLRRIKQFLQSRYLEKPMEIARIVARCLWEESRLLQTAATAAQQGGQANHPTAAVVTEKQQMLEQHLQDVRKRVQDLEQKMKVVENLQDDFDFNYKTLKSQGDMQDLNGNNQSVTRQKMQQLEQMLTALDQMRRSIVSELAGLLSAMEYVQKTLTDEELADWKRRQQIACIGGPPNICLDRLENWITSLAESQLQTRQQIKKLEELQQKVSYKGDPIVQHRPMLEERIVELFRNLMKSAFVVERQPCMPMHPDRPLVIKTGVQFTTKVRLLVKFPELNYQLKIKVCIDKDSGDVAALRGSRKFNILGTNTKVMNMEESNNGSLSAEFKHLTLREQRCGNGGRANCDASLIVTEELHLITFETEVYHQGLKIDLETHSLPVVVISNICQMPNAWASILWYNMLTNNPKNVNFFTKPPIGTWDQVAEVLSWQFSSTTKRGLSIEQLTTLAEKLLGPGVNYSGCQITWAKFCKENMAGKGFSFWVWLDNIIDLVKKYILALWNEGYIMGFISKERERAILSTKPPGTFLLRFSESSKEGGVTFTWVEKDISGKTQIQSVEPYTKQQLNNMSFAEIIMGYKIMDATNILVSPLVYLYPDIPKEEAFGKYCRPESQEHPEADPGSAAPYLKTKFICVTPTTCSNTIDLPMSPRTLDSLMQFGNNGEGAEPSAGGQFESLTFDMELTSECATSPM
Procedure, shortened: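 HepG2 cells transiently transfected with cis-element-driven multiple reporter transcription units; after 24 h chemical exposure, reporter mRNA measured by RT-PCR, 6-FAM primer-extension labelling, HpaI digestion and capillary electrophoresis. Bidirectional fitting versus DMSO baseline.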

[4] = ATG_TCF_b_cat_CIS: Attagene CIS-FACTORIAL HepG2 Assay for human T-Cell-Factor with beta-catenin (TCF/b-cat) (AID 2282965); settings: HepG2 TCF/beta-catenin cis-reporter transcription, actives raise or lower the signal
Procedure, shortened: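 Using capillary electrophoresis as the read-out, labelled reporter cDNA fragments from transiently transfected HepG2 were sized and quantified. Exposure lasted 24 hours; activity in either direction was referenced to DMSO.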

[5] = ATG_TAL_CIS: Attagene CIS-FACTORIAL HepG2 Assay for human TAL Basal Promoter (AID 2282966); settings: HepG2 Attagene cis-factorial TAL promoter reporter; actives raise or lower the signal;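 note: background control endpoint measuring basal TAL promoter reporter mRNA not a specific factor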
Procedure, shortened: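 HepG2 cells were transiently transfected with promoter-driven multiplexed reporter units and dosed for 24 h. Reporter mRNA was measured by RT-PCR with capillary electrophoresis fluorescence; bidirectional fits used DMSO as baseline, serving as a background control.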

[6] = ATG_TGFb_CIS: Attagene CIS-FACTORIAL HepG2 Assay for human Transforming Growth Factor (TGF) (AID 2282967); settings: HepG2 Attagene CIS TGFb reporter, mRNA transcription; actives raise or lower the signal
Procedure, shortened: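 Transcript-level reporter readout: HepG2 transfectants, 24 h exposure, RNA to cDNA, reporter-specific PCR, fluorescent primer extension, capillary sizing against ROX standards. Gain- or loss-of-signal relative to DMSO.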

[7] = molecular target: X-box-binding protein 1 (Homo sapiens) (UniProt P17861); assay: ATG_Xbp1_CIS: Attagene CIS-FACTORIAL HepG2 Assay for human X-box Binding Protein 1 (XBP1) (AID 2282972); settings: HepG2 XBP1 cis-element reporter, Attagene multiplex; actives raise or lower the signal
X-box-binding protein 1 (Homo sapiens), sequence (P17861 whole entry, looked up): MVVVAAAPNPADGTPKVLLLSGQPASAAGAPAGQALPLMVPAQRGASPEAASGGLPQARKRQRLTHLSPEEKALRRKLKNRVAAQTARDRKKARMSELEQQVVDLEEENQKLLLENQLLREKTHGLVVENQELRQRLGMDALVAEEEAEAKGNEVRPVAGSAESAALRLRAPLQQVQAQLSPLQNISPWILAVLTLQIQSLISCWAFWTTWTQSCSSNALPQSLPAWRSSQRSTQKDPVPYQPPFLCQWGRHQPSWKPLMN
Procedure, shortened: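 HepG2 cells transiently transfected with cis-regulated multiple reporter transcription units; endogenous transcription factor activity measured 24 hours after chemical dosing. Reporter mRNA quantified by RT-PCR, 6-FAM primer extension, HpaI digestion and capillary electrophoresis; bidirectional fitting versus DMSO.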

[8] = ATG_M_19_TRANS: Attagene TRANS-FACTORIAL HepG2 Assay for M19 Transcription Factor (Internal Marker) (AID 2282974; active = hit-call score of the fitted dose curve at least 0.9, where 1 is the maximum); settings: HepG2 Attagene TRANS-FACTORIAL M19 internal marker reporter
Procedure, shortened: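 HepG2 transiently transfected with GAL4-UAS multiplex reporter constructs, exposed 24 h; reporter RNA quantified by RT-PCR, 6-FAM labeling, HpaI digestion and capillary electrophoresis; internal background marker fitted upward versus DMSO.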

[9] = ATG_TA_CIS: Attagene CIS-FACTORIAL HepG2 Assay for human TA Basal Promoter (AID 2282964); settings: HepG2 Attagene CIS-factorial TA basal promoter reporter; actives raise or lower the signal
Procedure, shortened: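 Multiplexed mRNA reporter assay, HepG2, 24 h. Reporter cDNA amplified, 6-FAM primer-extended, HpaI-cut, CE-sized; DMSO = negative control and baseline.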

[10] = ATG_GAL4_TRANS: Attagene TRANS-FACTORIAL HepG2 Assay for GAL4 (Internal Marker) (AID 2282976; active = hit-call score of the fitted dose curve at least 0.9, where 1 is the maximum); settings: HepG2 Attagene TRANS GAL4 internal marker reporter
Procedure, shortened: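 HepG2 cells transiently transfected with multiplexed GAL4-UAS reporter constructs were dosed for 24 h. Reporter mRNA was measured by RT-PCR, 6-FAM primer extension, HpaI digestion and capillary electrophoresis, and gain of signal was fitted relative to DMSO.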

[11] = molecular target: Glucocorticoid receptor (Homo sapiens) (UniProt P04150); assay: ATG_GR_TRANS: Attagene TRANS-FACTORIAL HepG2 Assay for human Glucocorticoid Receptor (GR) (AID 2282978; active = hit-call score of the fitted dose curve at least 0.9, where 1 is the maximum;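 note: activators score as hits since higher reporter transcript over DMSO is fitted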); settings: HepG2 Attagene TRANS GR reporter, mRNA transcription
Procedure, shortened: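 HepG2 cells transiently transfected with GAL4-UAS reporter units and exogenous GR-Gal4 chimera, dosed 24 h. Reporter mRNA by RT-PCR, FAM labeling, HpaI digest and capillary electrophoresis; gain-of-signal fit versus DMSO.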

[12] = molecular target: Oxysterols receptor LXR-alpha (Homo sapiens) (UniProt Q13133); assay: ATG_LXRa_TRANS: Attagene TRANS-FACTORIAL HepG2 Assay for human Liver X Receptor alpha (LXRa) (AID 2282980; active = hit-call score of the fitted dose curve at least 0.9, where 1 is the maximum); settings: HepG2 Attagene TRANS reporter, LXRa transactivation
Oxysterols receptor LXR-alpha (Homo sapiens), sequence (Q13133 whole entry, looked up, the tested form may be a part): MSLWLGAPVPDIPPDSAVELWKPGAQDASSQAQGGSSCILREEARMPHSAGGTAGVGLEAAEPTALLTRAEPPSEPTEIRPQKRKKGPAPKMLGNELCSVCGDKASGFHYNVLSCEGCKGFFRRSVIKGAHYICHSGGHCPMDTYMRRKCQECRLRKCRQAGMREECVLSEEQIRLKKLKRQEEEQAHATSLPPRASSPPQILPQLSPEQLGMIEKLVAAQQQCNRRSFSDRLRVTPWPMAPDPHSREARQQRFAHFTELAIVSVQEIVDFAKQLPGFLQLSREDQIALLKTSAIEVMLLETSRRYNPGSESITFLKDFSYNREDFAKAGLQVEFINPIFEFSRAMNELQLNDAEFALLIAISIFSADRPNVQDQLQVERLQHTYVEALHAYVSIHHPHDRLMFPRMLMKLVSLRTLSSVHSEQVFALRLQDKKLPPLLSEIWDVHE
Procedure, shortened: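 HepG2 cells were transiently transfected with multiplexed reporter units driven by chimeric LXRa–GAL4 fusion proteins, then dosed for 24 h. Reporter mRNA was quantified by RT-PCR, fluorescent labelling and capillary electrophoresis; gain of signal fitted against DMSO baseline.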

[13] = ATG_VDRE_CIS: Attagene CIS-FACTORIAL HepG2 Assay for human Vitamin D Receptor Element (VDRE) (AID 2282968); settings: HepG2 VDRE cis-reporter transcription, actives raise or lower the signal
Procedure, shortened: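 HepG2 cells transiently transfected with cis-element reporter units, dosed 24 h; reporter mRNA measured by RT-PCR, 6-FAM labeling, HpaI digestion and capillary electrophoresis. Activity fitted bidirectionally against DMSO baseline.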

[14] = molecular target: Nuclear receptor subfamily 1 group I member 3 (Homo sapiens) (UniProt Q14994); assay: ATG_CAR_TRANS: Attagene TRANS-FACTORIAL HepG2 Assay for human Constitutive Androstane Receptor (CAR) (AID 2282969; active = hit-call score of the fitted dose curve at least 0.9, where 1 is the maximum;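 note: activators raise reporter mRNA above DMSO so AC50 marks induction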); settings: HepG2 Attagene TRANS-FACTORIAL CAR reporter
Nuclear receptor subfamily 1 group I member 3 (Homo sapiens), sequence (Q14994 whole entry, looked up, the tested form may be a part): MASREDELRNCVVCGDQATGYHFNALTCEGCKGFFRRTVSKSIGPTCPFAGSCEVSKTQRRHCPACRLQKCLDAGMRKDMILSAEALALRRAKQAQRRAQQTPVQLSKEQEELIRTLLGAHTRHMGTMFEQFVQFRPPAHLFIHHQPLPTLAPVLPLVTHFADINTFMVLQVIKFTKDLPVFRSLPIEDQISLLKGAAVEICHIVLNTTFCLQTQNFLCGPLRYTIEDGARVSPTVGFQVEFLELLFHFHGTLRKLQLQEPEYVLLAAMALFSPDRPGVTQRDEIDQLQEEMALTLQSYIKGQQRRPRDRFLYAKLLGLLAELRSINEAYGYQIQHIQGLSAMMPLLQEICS
Procedure, shortened: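 HepG2 cells transiently transfected with multiplexed GAL4-UAS reporter units expressing chimeric NR-Gal4 proteins; compound exposure 24 h. Reporter mRNA measured by RT-PCR, 6-FAM labelling, HpaI digestion and capillary electrophoresis; gain-of-signal fitted against DMSO baseline.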

[15] = molecular target: Estrogen receptor (Homo sapiens) (UniProt P03372); assay: ATG_ERa_TRANS: Attagene TRANS-FACTORIAL HepG2 Assay for human Estrogen Receptor alpha (ERa) (AID 2282970; active = hit-call score of the fitted dose curve at least 0.9, where 1 is the maximum); settings: HepG2 Attagene TRANS ERa GAL4 reporter, mRNA
Estrogen receptor (Homo sapiens), sequence (P03372 whole entry, looked up, the tested form may be a part): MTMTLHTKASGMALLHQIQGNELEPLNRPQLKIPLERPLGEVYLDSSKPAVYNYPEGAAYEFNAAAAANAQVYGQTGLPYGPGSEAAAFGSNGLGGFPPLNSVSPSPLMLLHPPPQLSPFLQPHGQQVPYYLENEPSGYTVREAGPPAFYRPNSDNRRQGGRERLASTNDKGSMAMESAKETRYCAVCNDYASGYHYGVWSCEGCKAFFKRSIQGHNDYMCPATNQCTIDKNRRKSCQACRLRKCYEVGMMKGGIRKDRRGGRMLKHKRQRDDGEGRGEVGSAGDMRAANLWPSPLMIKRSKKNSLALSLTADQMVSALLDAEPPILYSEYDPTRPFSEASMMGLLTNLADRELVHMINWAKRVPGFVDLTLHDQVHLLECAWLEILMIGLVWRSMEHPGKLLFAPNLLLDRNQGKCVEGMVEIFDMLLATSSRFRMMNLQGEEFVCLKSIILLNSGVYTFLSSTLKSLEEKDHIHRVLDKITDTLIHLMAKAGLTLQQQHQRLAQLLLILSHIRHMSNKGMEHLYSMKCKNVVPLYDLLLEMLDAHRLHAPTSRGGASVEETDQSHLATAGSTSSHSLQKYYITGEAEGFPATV
Procedure, shortened: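 HepG2 cells transiently transfected with multiplexed GAL4-UAS reporter units; ERa activity read via exogenous chimeric NR-Gal4 protein. After 24 hour compound exposure, reporter mRNA measured by RT-PCR with 6-FAM labelling and capillary electrophoresis; gain-of-signal fitted relative to DMSO.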

[16] = molecular target: Steroid hormone receptor ERR1 (Homo sapiens) (UniProt P11474); assay: ATG_ERRa_TRANS: Attagene TRANS-FACTORIAL HepG2 Assay for human Estrogen-Related Receptor alpha (ERRa) (AID 2282971; active = hit-call score of the fitted dose curve at least 0.9, where 1 is the maximum); settings: HepG2 Attagene TRANS reporter, ERRa transactivation
Steroid hormone receptor ERR1 (Homo sapiens), sequence (P11474 whole entry, looked up, the tested form may be a part): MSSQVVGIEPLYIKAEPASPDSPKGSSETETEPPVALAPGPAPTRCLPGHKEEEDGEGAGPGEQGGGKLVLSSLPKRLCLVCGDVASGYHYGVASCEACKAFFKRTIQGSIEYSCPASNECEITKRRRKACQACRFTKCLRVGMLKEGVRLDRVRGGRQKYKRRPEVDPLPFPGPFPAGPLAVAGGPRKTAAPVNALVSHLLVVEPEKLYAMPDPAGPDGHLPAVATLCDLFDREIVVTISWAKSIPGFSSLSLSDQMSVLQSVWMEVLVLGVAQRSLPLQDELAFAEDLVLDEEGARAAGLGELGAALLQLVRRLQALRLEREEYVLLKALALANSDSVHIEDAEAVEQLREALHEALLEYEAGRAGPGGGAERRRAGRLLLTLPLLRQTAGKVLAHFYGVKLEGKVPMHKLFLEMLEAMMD
Procedure, shortened: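 HepG2 cells transiently transfected with multiplexed GAL4-UAS reporter units reading chimeric ERRa-Gal4 activity; 24 h compound exposure. Reporter mRNA measured by RT-PCR, 6-FAM labelling, HpaI digest and capillary electrophoresis; gain of signal fitted versus DMSO baseline.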

[17] = molecular target: Estrogen-related receptor gamma (Homo sapiens) (UniProt P62508); assay: ATG_ERRg_TRANS: Attagene TRANS-FACTORIAL HepG2 Assay for human Estrogen-Related Receptor gamma (ERRg) (AID 2282977; active = hit-call score of the fitted dose curve at least 0.9, where 1 is the maximum;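 note: hits increase reporter signal over DMSO so potencies reflect activators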); settings: HepG2 Attagene TRANS reporter, ERRg transactivation
Estrogen-related receptor gamma (Homo sapiens), sequence (P62508 whole entry, looked up, the tested form may be a part): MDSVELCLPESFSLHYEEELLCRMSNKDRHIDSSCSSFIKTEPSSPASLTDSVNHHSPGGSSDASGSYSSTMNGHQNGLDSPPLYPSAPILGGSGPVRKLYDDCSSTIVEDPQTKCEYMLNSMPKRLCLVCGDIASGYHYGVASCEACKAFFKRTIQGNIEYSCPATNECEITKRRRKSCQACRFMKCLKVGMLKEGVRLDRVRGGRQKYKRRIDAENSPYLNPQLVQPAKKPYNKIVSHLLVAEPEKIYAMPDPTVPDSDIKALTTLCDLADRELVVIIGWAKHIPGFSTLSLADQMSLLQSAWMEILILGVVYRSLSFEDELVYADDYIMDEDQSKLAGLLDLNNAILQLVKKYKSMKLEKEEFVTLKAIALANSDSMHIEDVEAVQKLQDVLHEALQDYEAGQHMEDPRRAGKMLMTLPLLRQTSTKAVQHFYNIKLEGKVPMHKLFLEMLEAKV
Procedure, shortened: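 Transient HepG2 transfectants, 24 h compound exposure, GAL4-UAS reporter mRNA by RT-PCR/6-FAM labelling/capillary electrophoresis; positive direction vs DMSO.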

[18] = ATG_SREBP_CIS: Attagene CIS-FACTORIAL HepG2 Assay for human Sterol Regulatory Element Binding (SREBP) (AID 2282962); settings: HepG2 Attagene cis-factorial SREBP reporter, mRNA; actives raise or lower the signal
Procedure, shortened: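 HepG2 cells transiently transfected with multiplexed cis-element reporter units report endogenous transcription factor activity. After 24 h of chemical exposure, reporter mRNA was quantified by RT-PCR, 6-FAM labelling, HpaI digestion and capillary electrophoresis; bidirectional fits used DMSO as baseline.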

[19] = molecular target: Bile acid receptor (Homo sapiens) (UniProt Q96RI1); assay: ATG_FXR_TRANS: Attagene TRANS-FACTORIAL HepG2 Assay for Farnesoid X Receptor (FXR) (AID 2282979; active = hit-call score of the fitted dose curve at least 0.9, where 1 is the maximum;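 note: hits raise reporter mRNA above DMSO so AC50 marks FXR activation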); settings: HepG2 Attagene TRANS FXR-GAL4 reporter transcription
Bile acid receptor (Homo sapiens), sequence (Q96RI1 whole entry, looked up, the tested form may be a part): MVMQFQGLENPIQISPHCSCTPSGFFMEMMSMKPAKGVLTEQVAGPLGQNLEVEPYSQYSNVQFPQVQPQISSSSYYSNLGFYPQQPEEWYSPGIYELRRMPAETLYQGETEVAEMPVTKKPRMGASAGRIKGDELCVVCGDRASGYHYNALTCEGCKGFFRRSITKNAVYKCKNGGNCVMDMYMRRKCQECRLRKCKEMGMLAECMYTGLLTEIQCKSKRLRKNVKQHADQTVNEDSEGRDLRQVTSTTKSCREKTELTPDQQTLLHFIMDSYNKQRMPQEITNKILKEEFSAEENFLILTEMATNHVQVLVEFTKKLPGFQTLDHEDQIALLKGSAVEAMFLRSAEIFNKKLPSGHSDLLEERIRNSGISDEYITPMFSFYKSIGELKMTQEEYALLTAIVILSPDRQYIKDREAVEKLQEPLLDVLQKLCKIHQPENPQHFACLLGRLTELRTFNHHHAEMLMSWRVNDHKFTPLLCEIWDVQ
Procedure, shortened: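 HepG2 cells transiently transfected with reporter constructs in which a chimeric FXR-GAL4 protein drives a GAL4-UAS reporter; 24 h compound exposure. Reporter mRNA measured by RT-PCR, FAM labelling, HpaI digestion and capillary electrophoresis; gain-of-signal versus DMSO.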

## Cc1cc(Cl)ccc1OC(C)C(=O)O (stereo not given)
[1]
  outcome: inactive
[2]
  outcome: inactive
[3]
  outcome: inactive
[4]
  outcome: inactive
[5]
  outcome: inactive
[6]
  outcome: inactive
[7]
  outcome: inactive
[8]
  outcome: inactive

## COc1ccc(N)cc1
[1]
  outcome: inactive
[2]
  outcome: inactive
[3]
  outcome: inactive
[9]
  outcome: inactive
[5]
  outcome: inactive
[6]
  outcome: inactive
[7]
  outcome: inactive
[8]
  outcome: inactive
[10]
  outcome: inactive
[11]
  outcome: inactive
[12]
  outcome: inactive

## O=[N+]([O-])c1c2ccccc2cc2ccccc12
[1]
  outcome: inactive
[2]
  outcome: inactive
[3]
  outcome: inactive
[4]
  outcome: inactive
[5]
  outcome: inactive
[6]
  outcome: inactive
[13]
  outcome: inactive
[14]
  outcome: inactive
[15]
  AC50: 5.59 µM (active)
[16]
  outcome: inactive
[17]
  outcome: inactive
[12]
  outcome: inactive

## CCN(N=O)C(N)=O
[1]
  outcome: inactive
[18]
  outcome: inactive
[3]
  outcome: inactive
[9]
  outcome: inactive
[4]
  outcome: inactive
[5]
  outcome: inactive
[6]
  outcome: inactive
[15]
  outcome: inactive
[7]
  outcome: inactive
[8]
  outcome: inactive
[10]
  outcome: inactive
[19]
  outcome: inactive
[12]
  outcome: inactive

## C=CC(=O)NC(C)(C)CC(C)=O
[1]
  outcome: inactive
[2]
  outcome: inactive
[3]
  outcome: inactive
[4]
  outcome: inactive
[5]
  outcome: inactive
[6]
  outcome: inactive
[13]
  outcome: inactive
[14]
  outcome: inactive
[7]
  outcome: inactive
[10]
  outcome: inactive
[12]
  outcome: inactive
